Test results as given in PubChem BioAssay AID926 (National Center for Advancing Translational Sciences (NCATS), 2007).
“And” between values parts separate entries of the source, which are not always exact repeats. Equal values may be shown once. Out of some 73,000 compounds screened, about 350 (0.48%) were called active. About 17% were inconclusive and are not listed. Calls come from the whole dose curve; as a rule, active = well fitted activation curve with a large enough effect in the main read-out, with a control signal flat (not every such curve was filed as active); inconclusive = small, poorly fitted or top-dose-only effect, or a change in a side signal; inactive = no such curve, though single readings can be large or run the other way; reference of the percent scale not stated here. Only a selection was taken, and actives are over-represented in it overall. Where a structure was tested more than once in an assay, its records may differ in their call.

Key:
[1] = qHTS Assay for Agonists of the Thyroid Stimulating Hormone Receptor; conditions: HEK293-CNG-TSHR cells, membrane potential dye, cAMP; measured here: parental cells max response
Description: (§1) NIH Chemical Genomics Center [NCGC]
(§2) NIH Molecular Libraries Screening Centers Network [MLSCN]
(§3) PI Name: Dr. Marvin Gershengorn, NIH
(§4) Thyroid Stimulating Hormone Receptor
(§5) TSH is an alpha/beta heterodimeric glycoprotein hormone secreted from the anterior pituitary gland which belongs to the glycoprotein hormone family. The actions of TSH are mediated by a seven-transmembrane receptor, which upon TSH binding couples preferentially to the G-alpha (s) protein (Gs), resulting in activation of adenylate cyclase and increase in cyclic adenosine 3', 5' monophosphate (cAMP). The TSH receptor (THSR) is mainly expressed in thyroid follicular cells and regulates their growth and function. Recombinant TSH is used to activate TSHR in patients with thyroid cancer receiving thyroid hormone suppression therapy and to screen for residual tumor after surgery, but it is expensive and must be administered intramuscularly. An orally active small molecule TSHR agonist would serve as an invaluable research tool for studying TSHR pharmacology and physiology, and would have multiple advantages in therapeutic settings. However, no selective small molecule agonist of the TSH receptor exists, and no small molecule screen for TSHR agonists has ever been reported.
(§6) This cell based assay utilized a cyclic nucleotide gated ion channel (CNG) as a biosensor for cAMP induction by potential TSHR agonists.
(§7) HEK 293 cells stably expressing the TSHR as well as a modified CNG were purchased from BD biosciences. Stimulation of cAMP production causes the CNG to open and subsequent membrane depolarization to occur. A fluorescent membrane potential dye (BD biosciences) was utilized to detect cAMP stimulation in TSHR cells.
(§8) The cells were maintained in DMEM medium (Invitrogen) containing 10 % FBS (Hyclone), 100 units/ml Penicillin, 100 ug/ml Streptomycin (Invitrogen), and 250 ug/ml Geneticin (Invitrogen) and 1 ug/ml Puromycin (Invitrogen) at 37C in 5% CO2. HEK 293 cells expressing CNG but without TSHR (parental cells) were used in concert to control for compounds signaling through endogenous receptors and targets of HEK 293 cells.
(§9) NCGC Assay Protocol Summary:
(§10) High Throughput Screening. Freshly passaged cells (TSHR or parental) were dispensed into 1536-well assay plates at 4 ul/well in DMEM containing phenol red (Invitrogen), 10% FCS (Hyclone), and 100 units/ml Penicillin, 100 ug/ml Streptomycin (Invitrogen) and incubated at 37 C with 5% CO2 for 20 to 36 hrs before the robotic screening. The screen was initiated by addition of 4 ul/well membrane potential dye containing 100 uM RO 20-1724 (Sigma Aldrich), followed by 60 min incubation at room temperature to allow for dye equilibration across the cell membrane. 23 nl/well compound or control was then added to the assay plates, which were incubated for additional 30 min before reading a Envision fluorescence plate reader (Perkin Elmer) in bottom-read mode for fluorescence intensity (emission at 590 nm).
(§11) Keywords: Thyroid-stimulating hormone TSH, TSHR, TSHR agonist, quantitative high throughput screening, qHTS, HTS, probe identification, CNG, cAMP, cyclic nucleotide gated ion channel PubChem

[2] = biological target: Thyrotropin receptor (Homo sapiens) (UniProt P16473); assay: as above; conditions: HEK293-CNG-TSHR cells (CNG channel as cAMP sensor), membrane potential dye, cAMP; series mostly up to 57.1 µM
Sequence of Thyrotropin receptor (Homo sapiens) (P16473 whole entry, looked up): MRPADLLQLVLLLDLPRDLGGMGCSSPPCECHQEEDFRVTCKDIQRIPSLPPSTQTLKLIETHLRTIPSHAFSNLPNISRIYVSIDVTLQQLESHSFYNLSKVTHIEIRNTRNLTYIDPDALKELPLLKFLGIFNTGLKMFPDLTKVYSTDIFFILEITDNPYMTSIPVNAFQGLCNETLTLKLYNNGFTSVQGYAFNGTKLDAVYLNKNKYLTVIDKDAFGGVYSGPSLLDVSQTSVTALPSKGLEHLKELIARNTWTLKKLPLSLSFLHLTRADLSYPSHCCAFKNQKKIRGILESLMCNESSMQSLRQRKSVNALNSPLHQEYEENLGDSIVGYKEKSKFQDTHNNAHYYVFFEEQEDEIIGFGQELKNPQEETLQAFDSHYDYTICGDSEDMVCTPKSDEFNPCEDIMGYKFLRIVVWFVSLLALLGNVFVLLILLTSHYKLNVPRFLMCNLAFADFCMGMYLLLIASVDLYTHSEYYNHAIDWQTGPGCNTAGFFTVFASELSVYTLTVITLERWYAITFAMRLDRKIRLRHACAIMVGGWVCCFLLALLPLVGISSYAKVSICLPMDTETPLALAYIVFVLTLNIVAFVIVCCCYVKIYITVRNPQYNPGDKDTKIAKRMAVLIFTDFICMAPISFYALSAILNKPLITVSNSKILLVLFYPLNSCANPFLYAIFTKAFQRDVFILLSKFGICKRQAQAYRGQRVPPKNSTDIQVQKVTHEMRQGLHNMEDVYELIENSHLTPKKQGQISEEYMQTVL
Description: as §1, §2, §3, §4, §5, §6, §7, §8, §9, §10, §11
Potency is the fitted concentration of half-maximal effect.

CCOC(=O)CC1=C(C(=O)OCC)C2(C(=O)N1)C(C(=O)OC)=C(N)Oc1ccccc12 (centres undefined)
activation [1]: 2.69%
Potency [2]: inactive

CN=C(NC#N)NCCSCc1nc[nH]c1C
activation [1]: 6.37% and -0.29%
Potency [2]: inactive

CCOC(=O)C1=C(C)OC(N)=C(C(=O)OC)C12C(=O)Nc1ccc(Br)cc12 (centres undefined)
activation [1]: 2.68%
Potency [2]: inactive

C[C@]12CC[C@H](O)C[C@@H]1CC[C@H]1[C@H]2CC[C@]2(C)C(=O)CC[C@@H]12
activation [1]: -0.6% and 8.47% and 0.887%
Potency [2]: inactive

C/C(=C\C=C/[C@@H](C)C(=O)O)[C@H]1CN[C@H](C(=O)O)[C@@H]1CC(=O)O
activation [1]: 10.5%
Potency [2]: inactive

Clc1ccc([C@@H]2C[C@H]3CC[C@@H]2N3)cn1
activation [1]: 5.78%
Potency [2]: inactive

C=CCN1C(=O)C2(C(C(=O)OCC)=C(N)Oc3c2c(=O)oc2ccccc32)c2ccccc21 (centres undefined)
activation [1]: -2.59%
Potency [2]: 1000 nM (active)

Clc1cccc(Cl)c1Cl
activation [1]: 22.7%
Potency [2]: inactive

CNCC[C@H](Oc1ccc(C(F)(F)F)cc1)c1ccccc1
Potency [2]: inactive and 126 nM (active)

CN1[C@H]2CC(OC(=O)[C@@H](CO)c3ccccc3)C[C@H]1[C@H]1O[C@H]12 (some centres undefined)
activation [1]: 8.99%
Potency [2]: inactive
